In PubChem BioAssay AID1159580 (chemical genetic matrix, 2015):
The campaign covered roughly 5,500 compounds. About 2,000 (36%) were called active. Roughly 18% stayed inconclusive and do not appear here. Rule as the data show it: active = normalized growth mostly below about 0.91 (no sharp cut-off); inconclusive = no clear call, values can overlap the other calls; inactive = mostly above about 0.92. This is one part of the list.

Assay: chemical genetic growth profiling, strain panel (AID 1159580);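 also: tested at 20 µM; growth read once vehicle control cultures reached saturation at 30 °C; 1 = growth at the plate median or of vehicle wells; lower values mean less growth of the strain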
Conditions: S. cerevisiae deletion strains, growth OD

Measured: normalized growth

NC(=S)N/N=C1/CCCc2ccccc21
active: locus YDR052C, strain DBF4, active compounds read low 0.884 | locus YDR226W, strain ADK1, active compounds read low 0.866 | locus YFR028C, strain CDC14, active compounds read low 0.834 | locus YHR030C, strain SLT2, active compounds read low 0.805 | locus YJR016C, strain ILV3, active compounds read low 0.896 | locus YKL048C, strain ELM1, active compounds read low 0.781 | locus YKL203C, strain TOR2, active compounds read low 0.589 | locus YLR403W, strain SFP1, active compounds read low 0.659 | locus YNL207W, strain RIO2, active compounds read low 0.858 | locus YOR119C, strain RIO1, active compounds read low 0.573
inactive: locus YAR019C, strain CDC15, active compounds read low 0.923 | locus YBL105C, strain PKC1, active compounds read low 0.944 | locus YBR135W, strain CKS1, active compounds read low 0.939 | locus YBR136W, strain MEC1, active compounds read low 0.909 | locus YBR160W, strain CDC28, active compounds read low 0.905 | locus YDL017W, strain CDC7, active compounds read low 0.921 | locus YDL028C, strain MPS1, active compounds read low 0.924 | locus YDL101C, strain DUN1, active compounds read low 0.921 | locus YDL108W, strain KIN28, active compounds read low 0.906 | locus YDL214C, strain PRR2, active compounds read low 0.805 | locus YDR054C, strain cdc34, active compounds read low 0.885 | locus YDR477W, strain SNF1, active compounds read low 0.748 | locus YER123W, strain YCK3, active compounds read low 0.891 | locus YER133W, strain GLC7, active compounds read low 0.802 | locus YFL009W, strain cdc4, active compounds read low 0.92 | locus YFL029C, strain CAK1, active compounds read low 0.921 | locus YFR003C, strain YPI1, active compounds read low 0.913 | locus YFR019W, strain FAB1, active compounds read low 0.925 | locus YGR040W, strain KSS1, active compounds read low 0.805 | locus YGR052W, strain FMP48, active compounds read low 0.746 | locus YGR092W, strain DBF2, active compounds read low 0.814 | locus YHR079C, strain IRE1, active compounds read low 0.954 | locus YHR082C, strain KSP1, active compounds read low 0.935 | locus YHR205W, strain SCH9, active compounds read low 0.993 | locus YIL147C, strain SLN1, active compounds read low 0.91 | locus YJL095W, strain BCK1, active compounds read low 0.934 | locus YJL128C, strain PBS2, active compounds read low 0.966 | locus YJL157C, strain FAR1, active compounds read low 0.749 | locus YJR066W, strain TOR1 (second series), active compounds read low 0.824 | locus YJR066W, strain TOR1, active compounds read low 0.765 | locus YKL067W, strain YNK1, active compounds read low 0.796 | locus YKL101W, strain HSL1, active compounds read low 0.822 | locus YKL193C, strain SDS22, active compounds read low 0.922 | locus YLR113W, strain HOG1, active compounds read low 1 | locus YLR133W, strain CKI1, active compounds read low 0.796 | locus YML070W, strain DAK1, active compounds read low 0.914 | locus YMR001C, strain CDC5, active compounds read low 0.939 | locus YMR205C, strain PFK2 (second series), active compounds read low 0.759 | locus YNL006W, strain LST8, active compounds read low 0.978 | locus YNL020C, strain ARK1, active compounds read low 0.802 | locus YNL161W, strain CBK1, active compounds read low 0.955 | locus YNL183C, strain NPR1, active compounds read low 0.735 | locus YNL222W, strain SSU72, active compounds read low 0.956 | locus YNL307C, strain MCK1 (second series), active compounds read low 0.695 | locus YOL078W, strain AVO1, active compounds read low 0.925 | locus YOL136C, strain PFK27, active compounds read low 0.922 | locus YOR061W, strain CKA2, active compounds read low 0.902 | locus YOR231W, strain MKK1, active compounds read low 0.912 | locus YOR329C, strain SCD5, active compounds read low 0.965 | locus YPL031C, strain PHO85, active compounds read low 0.788 | locus YPL153C, strain RAD53, active compounds read low 0.837 | locus YPL204W, strain HRR25, active compounds read low 0.872 | locus YPL209C, strain IPL1, active compounds read low 0.934 | locus YPL256C, strain CLN2, active compounds read low 0.999 | locus YPR025C, strain CCL1, active compounds read low 0.937 | locus YPR106W, strain ISR1, active compounds read low 0.913 | locus YPR111W, strain DBF20, active compounds read low 0.874 | strain NNK1, active compounds read low 0.908 | strain TSCII, active compounds read low 0.93
